According to PubChem BioAssay AID678 (Vanderbilt High Throughput Screening Facility, 2007):
About 15 (0.9%) of roughly 1,700 compounds were called active.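 The calls were made as follows: active = fluorescence response below the plate's average for near-maximal glutamate wells, less 3 SD of those wells; inactive = the rest.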 A selection follows.

molecular target: Metabotropic glutamate receptor 4 (Homo sapiens) (UniProt Q14833); test: human mGluR4 response to M1 antagonist hits, M1 allosteric modulator project, cell-based, antagonist mode, secondary assay 1 (AID 678); conditions: CHO-mGluR4 calcium flux, Fluo-4 fluorescence, glutamate EC80; at 10 µM; stronger effect = lower value;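 also: raw unnormalized fluorescence span taken in the window right after glutamate addition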

Fluorescence response (max-min), inactive:
CN(C)[C@@H]1C(=O)C(C(N)=O)=C(O)[C@@]2(O)C(=O)C3=C(O)c4c(O)ccc(Cl)c4[C@@H](O)[C@H]3C[C@@H]12 238
Cc1cccc(N2CCN(Cc3c(C)n(C)n(-c4ccccc4)c3=O)CC2)c1C 223
CCC1(C)Cc2c(sc3nc4n(c(=O)c23)CCCS4)CO1 (stereo not given) 249
O=C(NC1=NCCS1)c1ccc(Cl)s1 158
Cc1nc2ccccc2c2oc(C(=O)NCCCN3CCC(C)CC3)cc12 185
O=S(=O)(CCc1nc2ccccc2o1)c1ccc(Cl)cc1 249
CCOC(=O)C1=C(CC)Nc2ccccc2N=C1NC(=O)c1cccc(S(=O)(=O)N2CCCC2)c1 148
COc1ccc(CCn2c(=N)c(C(=O)NCc3ccco3)cc3c(=O)n4cccc(C)c4nc32)cc1 207
CCC(C(=O)OCCN(CC)CC)c1ccccc1 (stereo not given) 235
O=C(c1ccco1)N1CCN=C1SCc1cccc(Cl)c1 236
O=C1NC(Nc2nc3ccccc3s2)(C(F)(F)F)C(=O)N1C1CCCCC1 (stereo not given) 308
Cn1c(CCN2CCCCCC2)nc2cc(NC(=O)Nc3ccccc3)ccc21 225
CCOC(=O)c1c(-c2ccc(C)cc2C)csc1NC(=O)CSc1nnnn1C 167
CC(C)(C)n1nnnc1C(c1cccs1)N(Cc1cccnc1)CC1CCCO1 (stereo not given) 241
CCn1c(=N)n(CC(=O)c2cccc(OC)c2)c2ccccc21 268
O=C(C(NS(=O)(=O)c1cccc2nsnc12)c1ccccc1)N1CCN(c2ccccn2)CC1 (stereo not given) 228
C=CCn1c(=S)[nH]c2nc3c(cc2c1=O)COC(C)(C)C3 199
Cc1nc2c(-c3ccc(F)cc3)c(C)nn2c(C)c1CCC(=O)N1CCN(c2ccccn2)CC1 245
CN(C)CCOC(=O)C(c1ccccc1)C1(O)CCCC1 (stereo not given) 250
CCCCN(C)C(=O)c1ccc2c(c1)N(CC)C(=O)c1ccccc1S2(=O)=O 258
O=C(NCCCN1CCCCCC1)C1CC(=O)N(C2CCCC2)C1 (stereo not given) 241
CC1CCCC(C)N1CCCNC(=O)c1cc2c(=O)n(C)c3ccccc3c2n1C (stereo not given) 236
CCOc1ccccc1C(=O)NCCCn1ccnc1 200
O=S(=O)(c1ccc(OCC(O)CN2CCN(c3ccccc3Cl)CC2)cc1)N1CCOCC1 (stereo not given) 233
COc1cccc2sc(Nc3nc(C)c(C(C)=O)s3)nc12 200
CCC(C)(NC(=O)c1ccccn1)C(=O)NC1CCCCC1 (stereo not given) 237
COc1cccc(OCCOc2cccc(/C=N/n3cnnc3)c2)c1 210
CCOC(=O)N1CCN(C(=O)C2CCN(c3ncnc4c3sc3cccc(F)c34)CC2)CC1 221
Cc1ccccc1C(OCC(O)CN1CCCCC1CCO)c1ccccc1 (stereo not given) 188
N#CC(C(=O)c1ccc(S(=O)(=O)N2CCCCCC2)cc1)c1nc2ccccc2[nH]1 (stereo not given) 182
COc1ccc(S(=O)(=O)Nc2ccc3c(c2)OCO3)cc1Cl 202
CCOC(=O)C1CCN(Cc2coc3ccc(Cl)cc3c2=O)CC1 219
O=C(Cc1cccs1)N1CCCC(c2nc(-c3ccc(S(=O)(=O)N4CCCC4)cc3)no2)C1 (stereo not given) 213
CCOC(=O)c1[nH]c2ccc(OC)cc2c1NC(=O)CCN1CCN(Cc2ccccc2)CC1 230
CCOC(=O)N1CCN(CC(=O)Nc2cc(C)nn2-c2nc3ccccc3s2)CC1 255
COc1cc(Cl)c(C)cc1NC(=O)CSc1nnc(-c2ccco2)n1CC(C)C 252
CCC(=O)c1ccc(OCC(O)CN2CCN(c3cccc(C(F)(F)F)c3)CC2)cc1 (stereo not given) 252
O=C(NCC(F)(F)F)Nc1nnc(C(F)(F)F)s1 203
CSc1nnc2c(n1)OC(c1ccsc1)N(C(C)=O)c1ccccc1-2 (stereo not given) 247
CN1CCN(CC(=O)Nc2sc3c(c2C#N)CCC(C(C)(C)C)C3)CC1 (stereo not given) 231
Cc1ccc(-c2csc3nnc(SCC(=O)NCc4ccco4)n23)cc1 237
Cc1ccsc1-c1nc(CSCC(=O)NCCN2CCCC2)c(C)o1 246
CC1=Nn2c(nnc2-c2ccccc2)SC1 162
CCCCCOC(=O)NCCOC(=O)Nc1ccc(C(=O)OCC)cc1 170
CCOC(=O)N1CCN(C(=O)C2CCCN(c3ncnc4c3sc3cccc(F)c34)C2)CC1 (stereo not given) 165
c1ccc(-c2cc(-c3nnc4sc(-c5ccccn5)nn34)[nH]n2)cc1 215
CC1(C)Cc2c(sc3nc4n(c(=N)c23)CCCCC4)CO1 203
CCN(CCCCOC(=O)c1ccc(OC)c(OC)c1)C(C)Cc1ccc(OC)cc1 (stereo not given) 254
Cc1ccc(-c2noc(CCC(=O)Nc3ccccc3N3CCN(C)CC3)n2)cc1 218
COC(=O)c1ccc(NC(=O)CN(c2ccc(C)cc2)S(=O)(=O)c2c(C)n[nH]c2C)cc1 174
O=C(c1ccc(S(=O)(=O)N2CCOCC2)cc1)N1CCN(c2ccccc2)CC1 197
COc1ccc(-c2noc(CN(C)S(=O)(=O)c3ccc(C)cc3)n2)cc1 259
COc1ccc(-c2nnn(Cc3nc(N)nc(N4CCCCC4)n3)n2)cc1 348
CC1(C)CN=C(N2CCN(c3ncnc4sc5c(c34)CCCC5)CC2)S1 244
CC12CN(Cc3ccccc3)CC(C)(CN(Cc3ccccc3)C1)C2=NO 253
COCCN(C(=O)CCC(=O)Nc1ccccn1)C(C(=O)NCCC(C)C)c1ccc(OC)cc1 (stereo not given) 243
O=C(CCN1C(=O)COc2ccccc21)NCCCN1CCN(c2ccc(F)cc2)CC1 252
COCCn1c(SCC(=O)Nc2cc(Cl)ccc2OC)nc2c(c1=O)SC(C)C2 (stereo not given) 256
COc1cc(OC)c(C(=O)NC2CC(C)(C)NC(C)(C)C2)cc1OC 184
CN1CCN(c2ccc(NC(=O)COc3ccc(Cl)cc3Cl)cc2)CC1 245
O=C(C(c1ccccc1)c1ccccc1)N1CCN(CC(O)COc2ccccc2)CC1 (stereo not given) 172
C=CCSc1nc2ccccc2[nH]1 255
COC(CCN(C)C)(c1ccccc1)c1ccccc1 257
CCN1CCN(c2c(Cl)cccc2NC(=O)c2ccc(Br)o2)CC1 203
O=C(Nc1ccncc1)c1c(F)cccc1F 195
CCn1c(=O)cc(OCC(=O)NCCCN2CCN(c3cccc(Cl)c3)CC2)c2ccccc21 275
CCOC(=O)c1c(NC(=O)CSc2nnc(CN3CCOCC3)n2C)sc2c1CCCC2 212
COC(=O)c1ccc(C2C3=C(Nc4nnnn42)c2ccccc2OC3)cc1 (stereo not given) 256
CCC/C(O)=C1\C(=O)CC(C)(C)CC1=Nc1ccccc1OC 272
CCOC(=O)Nc1ccc2c(c1)N(C(=O)CN1CCN3CCCC3C1)c1ccccc1CC2 (stereo not given) 187
O=C(c1ccc(-n2cnnn2)cc1)N1CCN(C(c2ccccc2)c2ccccc2)CC1 242
CCOC(=O)N1CCN(S(=O)(=O)c2cc(Br)cc3c2N(C(=O)C2CC2)CC3)CC1 246
Cc1cc(C)n(-c2nc(SCC(=O)N3CCCC3)c3c4c(sc3n2)CCCC4)n1 193
CCCCN(CCCC)C(=O)CCS(=O)(=O)c1ccc2c(c1)n(C)c(=O)c(=O)n2C 272
C=C(C)Cn1c(N2CCCC2)nc2c1c(=O)[nH]c(=O)n2C 203
Cc1c(C)c2cc3c4c(oc3c(C)c2oc1=O)CCCC4 174
CCN1C(=O)/C(=C2\SC(N3CCCCC3)=NC2=O)c2ccccc21 235
CCCCOc1ccc(C(C)(O)CCN2CCOCC2)cc1 (stereo not given) 209
O=C(CCCN1C(=O)CSc2ncccc21)N1CCN(c2cccc(C(F)(F)F)c2)CC1 263
COc1ccccc1OCCOc1ccc(/C=N/n2cnnc2)cc1 239
